Source: the supplement of paper PMC3724861
This excerpt belongs to a sample that is enriched for hits. How many sequences the whole screen found active is unknown. Values without a mark were called inactive.

Test system: T1, Caupolican (Caup) homeodomain DNA-binding domain
T1 sequence: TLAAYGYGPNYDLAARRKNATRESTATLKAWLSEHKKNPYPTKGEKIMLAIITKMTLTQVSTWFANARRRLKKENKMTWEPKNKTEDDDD
Assay: PBM E-score (8-mer, recovered from the published 9-mer minima) (E-score (dimensionless, -0.5 to 0.5)); Drosophila protein; higher = stronger relative binding preference, active = 0.31 or more
How it was run: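 Caup's homeodomain DNA-binding domain (residues 214-303) was produced by in vitro transcription and translation and applied at 100 nM to custom-designed protein binding microarrays. Each value is an enrichment score giving relative binding preference for a short DNA word; higher means stronger. Published 9-mer scores were the minimum of their two constituent 8-mer scores, and the 8-mer values were recovered from those minima. A cutoff of 0.31 marks candidate binding sequences.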

Sequence	PBM E-score
ATGTTTGA	0.327 (active)
AAATACAT	0.338 (active)
GCAACATA	0.204
ACACTCTA	0.0891
ACATGAAT	0.336 (active)
GAAGTCAA	-0.0438
ATGTTATG	0.338 (active)
CATGTCGA	0.412 (active)
TAGTGTAA	0.207
ATTACAGG	0.244
ACACGTCG	0.212
CCATGCAC	-0.0759
CGTGTCAC	0.334 (active)
AGCGTTCG	-0.141
AATGTCAG	0.197
GCCATGCA	-0.0297
AACGTACA	≥ 0.337 (active)
AAAGCTCG	-0.0924
CTACACAC	0.175
TCTTACAA	0.246
AGAGTCAC	-0.0337
CACACATA	0.164
ATGATGAA	0.158
ATCCGCGG	-0.111
CGATGTCC	0.143
GGTTGTAC	0.222

Sequence	PBM E-score
TGTTACAA	0.42 (active)
AGTGGACC	-0.151
TCTACACA	0.157
CGTGTTAG	0.285
AACATGGG	0.351 (active)
ACATCAAC	0.235
TGACAACA	0.377 (active)
GTGACATA	0.312 (active)
CTGGTAAC	0.115
ATACAACG	0.283
TAACTTCA	0.137
AGAACACT	0.108
AACATACC	0.303
AATAAATA	0.202
AGCATGTC	0.376 (active)
AATGTTGA	0.17
ATTTGTTA	0.219
AACATGAC	0.42 (active)
CCCACGAG	-0.148
AAGTCAGG	-0.109
GACATCAA	0.296
ATTAAACA	0.271
GGTGGCCA	-0.164
ATAGTACG	0.0984
CAACATGC	0.317 (active)
GCGACAGA	0.0849

Sequence	PBM E-score
ACACGATG	0.347 (active)
CCATGATA	0.0656
GGATGTTA	0.204
GATCTAGA	-0.0194
GGGTACAA	0.242
GTCGTGTA	0.386 (active)
ATGTTGTG	0.282
AATGTTAC	0.277
GCCATCGA	-0.0979
CCAAGTAC	0.0484
AACCCCCG	-0.284
GACACAAC	0.216
CACACATG	0.192
AACACGAA	0.293
AGCAGTCG	-0.15
TCTGTAAA	0.0832
CCACATGC	0.0879
GTACAAAA	0.323 (active)
CTATACAG	0.0968
ATATGTGC	0.118
ACACGATA	0.322 (active)
GACGTGGA	-0.0891
ACTGATCC	0.062
TTAGACAA	0.206
ACTCTCGC	-0.115
ATGCTGGG	-0.069

Sequence	PBM E-score
CAGGCCTC	-0.158
GCCTTGAA	-0.119
ATTGTATA	0.259
AAAATTAA	0.0601
GTCCCTAA	-0.0722
ATACATTG	0.261
AATCATGG	0.0994
CGCGGAGA	-0.112
AGTGTTTA	0.176
AAATCACA	0.108
ATCGACGG	-0.105
CGATTGAA	0.0347
ACGCATCC	-0.0982
CGTACACG	0.341 (active)
ATGTAAAC	0.36 (active)
CAAGGCGA	-0.0101
CCTGTTAG	0.114
CTGTAACA	0.289
CTTCCAGC	-0.248
GTCTTGAA	0.0106
CCTTGTCG	0.277
CTGTAGTA	0.348 (active)
GAGGGAGA	-0.155
ACATGCCA	0.336 (active)
AATGTTTA	0.213
TATTAACA	0.312 (active)

Sequence	PBM E-score
CAATGTCA	0.293
CTTACATA	0.288
ACACGTAA	0.309
GTAGTAGA	0.0981
AAGTTTGC	0.0221
AAACACTT	0.153
ATCAAAAT	0.131
CGTTTTAC	0.0444
TCTGTTAA	0.173
ACGTTACA	0.282
AACATACG	0.28
AGGCCGTA	-0.041
ATTGCGGC	-0.0444
AAACATAC	0.292
ATGACATC	0.333 (active)
AAATACAC	0.312 (active)
AGTACATC	0.342 (active)
GCTTCTGA	-0.0992
ATAGCTCG	-0.0531
CGGTAGGC	-0.149
TACATAGA	0.278
AGTTTCCA	0.0163
AATGTCCA	0.251
GGGAGTAA	0.0271
CGATGTTC	0.249
ATACACGG	0.299

Sequence	PBM E-score
AACACACG	0.248
CGGTCATA	-0.0654
GTTATGTA	0.276
GGACATAC	0.179
ACATATTC	0.329 (active)
CTGATTAC	0.231
ACATGCGC	0.288
GTTCAACA	0.198
ACGTGTCT	0.244
AGCATATA	0.119
ATACATCA	0.334 (active)
ATGAGTTC	0.0362
ACATGCAC	0.393 (active)
ATTGTATC	0.215
CAAGAACA	0.187
GATGTCAC	0.294
AAACATAG	0.267
ATGTATGG	0.157
CATTTCTA	0.102
ACCAAGTA	0.0922
AGCATGGA	0.0568
ACAAGAAT	0.307
ATACATGC	0.374 (active)
ACTTGTTC	0.33 (active)
CTCTTGTA	0.299
ATGGTATG	0.132

Sequence	PBM E-score
GGCCGTAA	-0.148
ATAGACAT	0.321 (active)
CGGTCTGA	-0.0584
ACATGTTC	0.455 (active)
ATACATAC	0.332 (active)
GCATAACA	0.255
ATAACATC	0.318 (active)
ACGTACAG	0.103
GCTGTTAA	0.0966
ATTGGGAG	-0.0672
ACAACATG	0.441 (active)
CATGGGAC	0.151
CGTTGTAA	0.261
AACATCTT	0.246
ACAACAGT	0.205
CGGCCTAC	-0.0509
GCAGCGAC	-0.118
GTAGTACA	0.346 (active)
GCAAGTCC	-0.0418
ACAAATGG	0.193
TCTTGTAA	0.371 (active)
TTGTACAA	≥ 0.44 (active)
GTATAAAA	0.116
CTATGTGA	0.137
AGACATAT	0.264
ATCATAAC	0.156

Sequence	PBM E-score
GACAAGAA	0.297
ATTACTCA	0.112
AGCATGAT	0.197
GGGACATA	0.113
CCATAGCA	0.0725
GCGCCCTA	-0.273
GATCTGGC	-0.0642
ACCGGGCC	-0.228
CCCTGTAC	0.158
CACATGAA	0.226
ACGTGTAG	0.321 (active)
CTGTAAGA	0.138
AAACTCGA	0.0205
AGAACATA	0.318 (active)
CGCTGAAG	-0.19
GAGATAGC	-0.0575
TACAGAGA	0.12
AGTTACAC	0.303
ATCGTACG	0.133
CCTCTGCC	-0.243
CACATCTA	0.208
GTAAACAA	0.321 (active)
AACAAACT	0.23
ATATAACA	0.372 (active)
CAAGGGCC	-0.135
ATTAACTC	0.0863

Sequence	PBM E-score
ATCATGTG	0.226
TGCGCTAA	0.0295
TACAAGGA	0.352 (active)
AGGTAAAT	0.153
CCGGCTCA	-0.123
CCGGGTCA	-0.18
ATTATTAA	0.191
CAATTACC	-0.00996
CAGTAGTA	0.175
GGAACATA	0.271
CAACCGTA	0.0275
CACGAAAG	0.0338
ATCTCTGG	-0.00282
CGATAACA	0.244
CGCAGGAA	-0.134
ATATGATC	0.134
AACAAACC	0.161
CCAGTTCC	-0.2
ACAAATGA	0.154
ACAAGATC	0.258
